Out of some 3,400 compounds screened, about 120 (3.5%) were called active. No rule for the calls is given here. The list is a sample of the results. Potency and affinity values are given separately.
Test: viability loss in HepG2 hepatoma cells – cell-based, ATP luminescence, cherry-pick, activator set 2, cytotoxicity control, dose response (AID 1053143)
Settings: CellTiter-Glo ATP luminescence, 72 h; series mostly up to 26 µM; activity change, negative = cytotoxicity: at the top concentration

SMILES	activity change, negative = cytotoxicity
COC(=O)c1ccc(-c2nc3ccc(C)cc3o2)cc1	-4.62% (inactive)
Cc1ccc2oc(-c3cccc(NC(=O)c4ccccn4)c3)nc2c1	-21.7% [at 12 µM] (inactive)
COc1cccc(-c2nnc(-c3ccc4ccccc4c3)o2)c1	-4.7% (inactive)
COc1ccc(-c2nnc(-c3ccc(C)cc3)o2)cc1	-7.01% (inactive)
COC(=O)CSc1nc2ccccc2c(=O)n1C	12.1% (inactive)
COc1cc(CO)ccc1OCc1ccc(Cl)nc1	-13.2% [at 12 µM] (inactive)
Clc1ccccc1OCc1nc(-c2ccccn2)no1	-14.1% (inactive)
Cn1c(SCC(=O)c2ccccc2)nnc1-c1ccco1	0.181% (inactive)
Cc1cc(C(=O)COC(=O)c2cccc(S(=O)(=O)N(C)C)c2)c(C)n1CC1CCCO1 (centres undefined)	-5.36% (inactive)
CC(C)Oc1ccc(C(=O)OCC(=O)c2ccc[nH]2)cc1	-11.4% (inactive)
COC(=O)CSC(C(=O)Nc1ccc(C)c(C)c1)c1ccccc1 (centres undefined)	-18% (inactive)
CCCc1nc2c3ccccc3ccn2c1Cc1ccccc1	-13.7% (inactive)
COc1ccc2[nH]c3c(=O)n(CCc4ccccc4)cnc3c2c1	-10.2% (inactive)
Nc1ccc(C(=O)OCCc2ccccc2)cc1	-19% (inactive)
O=C(Nc1ccc(Cl)cn1)c1ccccc1F	-11.4% (inactive)
O=C(Nc1ccc(Cl)cn1)c1ccc2nccnc2c1	-14.3% (inactive)
OCC1OC(n2ccc3c(SCc4ccccc4)ncnc32)C(O)C1O (centres undefined)	-7.9% [at 6 µM] (inactive)
Cc1cc(N2CCOCC2)nc2cc(O)ccc12	1.65% (inactive)
O=C1c2ccccc2NC(c2ccc(-c3cccs3)o2)N1O (centres undefined)	-8.51% (inactive)
c1cnc(SCCCOc2ccc3ccccc3c2)nc1	-7.21% (inactive)
Cc1ccc(NC(=O)CCC(=O)c2cccs2)cc1	0.275% (inactive)
C=CCNc1nc(-c2ccc3c(c2)OCCO3)cs1	-18.3% (inactive)
O=c1oc(CCCO)cc2ccc(/C=C/c3cccc([N+](=O)[O-])c3)cc12	9.18% (inactive)
CN1CCCN(C(=O)c2cc(-c3cccc4ccccc34)nc3ccccc23)CC1	-16.5% (inactive)
O=C(Nc1cccnc1Cl)c1cc(-c2ccco2)on1	5.57% (inactive)

SMILES	activity change, negative = cytotoxicity
CC(C)c1cc(C(=O)NCCc2ccccc2)no1	-19.3% (inactive)
O=C(Nc1ccc(F)c(Cl)c1)c1cc(-c2ccco2)on1	15.2% (inactive)
COc1ccc(NC(=O)c2cc(-c3ccco3)on2)cc1	2.5% (inactive)
COc1ccc2cc(-c3ccccc3)c(=O)oc2c1	-12.2% (inactive)
Cc1ccc(C)c(OCc2cc(C(=O)N3CC[C@H](O)C3)no2)c1	-11.7% (inactive)
COC(=O)C1=C(N)Oc2c(oc(CO)cc2=O)C1c1ccc(F)cc1 (centres undefined)	-12.3% (inactive)
Fc1ccc(SCCc2ccccn2)cc1	-10.7% (inactive)
O=C(Nc1cccc(-c2ccc(N3CCOCC3)nn2)c1)c1cccc(Cl)c1	-6.34% (inactive)
CCOC(=O)C1CCN(C(=O)C(CC)c2ccccc2)CC1 (centres undefined)	0.165% (inactive)
Cc1ccc(C(=O)Nc2cccc(-c3ccc(N4CCOCC4)nn3)c2)cc1	-19.4% [at 12 µM] (inactive)
CCOC(=O)C1CCN(C(=O)/C=C/c2ccccc2)CC1	-14.5% (inactive)
Fc1ccc(/C=C/c2nnc(-c3cccs3)o2)cc1	-11.6% (inactive)
O=C(C=NNc1ccccc1)c1ccccc1	-23.1% (inactive)
CCC(C)C(=O)Nc1nnc(-c2cccs2)s1 (centres undefined)	22.8% (inactive)
O=C(Nc1ncccc1O)c1ccc2ccccc2c1	-15.9% (inactive)
NC(=O)c1ccccc1NC(=O)c1ccc2c(c1)OCO2	-17% (inactive)
O=C(Nc1ccc(Cl)cc1Cl)c1ccc2c(c1)OCCO2	0.31% (inactive)
O=C(Nc1cccnc1)c1ccc(Oc2ccccc2)cc1	-11.8% (inactive)
O=C(Nc1ncccc1Cl)c1cc2ccccc2o1	-1.87% (inactive)
O=C(Nc1cccc([N+](=O)[O-])c1)c1ccc2c(c1)OCCO2	32.1% [at 12 µM] (inactive)
O=C(Nc1cccnc1Cl)c1cc2ccccc2o1	-5.8% (inactive)
O=C(Nc1ccccc1F)c1ccc2c(c1)OCO2	-28% (inactive)
CC(=O)Oc1ccc(Oc2ccc(-c3noc(C)n3)cc2)cc1	-9.53% (inactive)
CSc1nnc(NC(=O)c2ccc(S(=O)(=O)N(C)C)cc2)s1	-1.21% (inactive)
CN(C)c1ccc(-c2nnc(-c3cccs3)o2)cc1	-9.57% (inactive)

SMILES	activity change, negative = cytotoxicity
CCN(CC)C(=O)C1CCN(Cc2cn(C)nc2-c2ccc(Oc3ccccc3)cc2)CC1	4.7% (inactive)
COc1ccc(-c2[nH]ncc2CNC(C)c2ccccc2Cl)cc1F (centres undefined)	-10.5% (inactive)
O=C(O)c1ccccc1-c1ccccc1C(=O)NNc1ccccc1	-11.9% (inactive)
O=C(N/N=C/c1ccc(N2CCOCC2)cc1)c1ccccn1	-21.9% (inactive)
O=C(COC(=O)c1ccc(F)c(S(=O)(=O)N2CCCCC2)c1)NCc1ccc(F)cc1	13.5% (inactive)
Oc1ccc(-c2csc(Nc3ccc4c(c3)OCO4)n2)c(O)c1	-4.71% (inactive)
Oc1ccc(-c2csc(Nc3ncccn3)n2)c(O)c1	0.686% (inactive)
O=C(/C=C\Nc1ccc2c(c1)OCO2)c1ccc2c(c1)OCO2	-15.2% (inactive)
Fc1ccccc1-c1nc(-c2ccccc2)no1	-10.7% (inactive)
Fc1ccccc1-c1nc(-c2ccncc2)no1	-9.69% (inactive)
S=C(c1ccc(-c2cccc(Cl)c2)o1)N1CCCCC1	-11.6% (inactive)
COc1ccc(/C=C/C(=O)c2ccc[nH]2)cc1OC	-6.18% (inactive)
Cc1ccc(Cc2c(-c3cccc(Cl)c3)nc3ccc(Br)cn23)cc1	2.45% (inactive)
COc1ccc(C2=NN(C(=O)c3ccccc3C(=O)O)C(c3ccccc3O)C2)cc1 (centres undefined)	3.34% (inactive)
CC(=O)N1N=C(c2ccccc2)CC1c1cn(C)c2ccccc12 (centres undefined)	38.2% (inactive)
O=c1oc2ccccc2cc1-c1nnc(NCc2ccco2)s1	-16.9% (inactive)
Cc1cc(OCc2cc(C(=O)N(C)C3CCOC3)no2)cc(C)c1Cl (centres undefined)	-9.61% (inactive)
Nc1c(C(=O)Nc2ccc3c(c2)OCCO3)nnn1Cc1cccc(Cl)c1	-26.3% (inactive)
C(/CCc1ccccc1)=N\Nc1nc2ccccc2[nH]1	0.412% (inactive)
Oc1ccccc1-c1cc(-c2ccc(F)cc2)n[nH]1	-34.5% (inactive)
Oc1ccc(Br)cc1-c1cc(-c2ccccc2F)[nH]n1	-27.4% (inactive)
O=[N+]([O-])c1ccc2nc(-c3ccccc3[N+](=O)[O-])[nH]c2c1	-5.65% (inactive)
Cc1ccccc1-c1cc(-c2ccccc2O)n[nH]1	3.4% [at 12 µM] (inactive)
CC(C)(C)NC(=O)c1cccc(NC(=O)c2cccc(O)c2)c1	-6.98% (inactive)
CCC(=O)Nc1cc(NC(=O)CSc2ncc(-c3ccc(F)cc3)n2Cc2ccco2)ccc1C	-14.2% (inactive)

SMILES	activity change, negative = cytotoxicity
O=C(CSc1nncs1)NC(=O)Nc1ccc2c(c1)OCCO2	-4.21% (inactive)
Cc1ccc(NC(=O)c2cc(-c3cccs3)on2)cc1C	12.4% (inactive)
CC(C)NC(=O)c1cc(-c2cccs2)on1	-17.5% (inactive)
CCOC(=O)c1ccc(NC(=O)C2CC3CCC2C3)cc1 (centres undefined)	-0.283% (inactive)
CCOc1ccc(C(=O)NC2CCCCCCC2)cc1	-19.9% [at 12 µM] (inactive)
CCOc1ccc(C(=O)Nc2ccc3[nH]ncc3c2)cc1	-17.4% (inactive)
O=C(Nc1ccc2ccccc2n1)c1ccccc1Cl	-20.5% (inactive)
Cn1c(CCNC(=O)c2ccco2)nc2cc(NC(=O)c3ccco3)ccc21	17% (inactive)
O=C(Nc1nc2cc3c(cc2s1)OCCO3)C1CCCCC1	-13.1% (inactive)
CN(C)S(=O)(=O)c1ccc2nc(NC(=O)c3cccnc3)sc2c1	-8.19% (inactive)
O=C(Nc1nc2cc3c(cc2s1)OCO3)C1CCCCC1	39.8% (inactive)
COc1ccc2nc(NC(=O)c3ccccc3O)sc2c1	-6.8% (inactive)
CC(=O)Nc1nc2cc3c(cc2s1)OCCO3	4.89% (inactive)
Cc1ccc(C(=O)Nc2nc3ccc(Cl)cc3s2)o1	-14.4% (inactive)
CC(C)(C)C(=O)Nc1nc2cc3c(cc2s1)OCO3	-18.5% (inactive)
O=C(Nc1nc2ccc(F)cc2s1)c1cccs1	-9.76% (inactive)
Nc1[nH]n(-c2ccccc2)c(=O)c1N=Nc1ccccc1	-8.67% (inactive)
CC(=O)Nc1cccc(-c2csc(Nc3ncccn3)n2)c1	4.47% (inactive)
COc1ccc(N(C(=O)c2ccc(S(=O)(=O)N3CCCC3)cc2)C2C=CS(=O)(=O)C2)cc1 (centres undefined)	-4.95% (inactive)
N/C(=N\OC(=O)c1ccc2c(c1)OCO2)c1ccncc1	-0.949% (inactive)
N#Cc1cccc(NC(=O)COC(=O)Cn2nc(-c3ccccc3)oc2=O)c1	-7.49% (inactive)
CC1CC(O)C(C)CN1 (centres undefined)	9.74% (inactive)
O=C(NC1CCCCC1)c1ccc2ccccc2c1	-2.43% (inactive)
CCc1ccccc1Nc1nc(N)nc(CSCC(=O)Nc2ccc(C)c(C)c2)n1	-11.2% (inactive)
O=c1[nH]c(-c2ccccc2)nnc1-c1ccccc1	-10.4% (inactive)

SMILES	activity change, negative = cytotoxicity
O=C(OCC(=O)c1ccc(Br)s1)c1ccc(O)cc1	-0.455% (inactive)
O=C(Nc1ccc(-c2nc3ccccc3o2)cc1)c1cccnc1	10.4% (inactive)
c1cncc(CNc2cccc(-c3nc4ccccc4[nH]3)c2)c1	6.83% [at 12 µM] (inactive)
Cc1ccc(-c2cc3nc(NCCc4ccncc4)n(C)c(=O)c3s2)cc1	-1.72% (inactive)
Cc1ccc(C(=O)Nc2ccc(N3CCCCC3)cc2)cc1	-5.53% (inactive)
O=C(Cc1ccccc1)Nc1ccc(N2CCCCC2)cc1	-10% (inactive)
COc1ccc(-c2cn3cccc(C)c3n2)cc1F	-15.3% (inactive)
COc1ccc(C2=Nc3ccccc3N(C(=O)c3ccc4ncccc4c3)C2C(=O)NC(C)(C)C)cc1 (centres undefined)	-21.3% (inactive)
CN(C)c1ccc(N=Nc2ccc(S(N)(=O)=O)cc2)cc1	-4.4% (inactive)
CCNS(=O)(=O)c1ccc2nc(NC(=O)/C=C/c3cc(OC)c(OC)c(OC)c3)sc2c1	-1.13% (inactive)
Cc1cccc(/C=C/c2ccccc2)n1	5.81% (inactive)
COc1cc(/C=C/c2ccc3cccc(O)c3n2)cc(Cl)c1OC	-24.2% (inactive)
Cc1ccc2nc(/C=C/c3cccc(F)c3)ccc2c1	-21.2% (inactive)
Cc1cccc(NC(=O)Nc2ccc3c(c2)OCO3)n1	-21.1% (inactive)
O=C(NC1CCCC1)c1noc2c1CCCCC2	5.25% (inactive)
O=C(NC1CCCCCCC1)NC1CCCCC1	1.7% (inactive)
O=C(Nn1c(SCc2cccc([N+](=O)[O-])c2)nc2ccccc2c1=O)c1ccccc1	-5.38% (inactive)
O=C(Nc1ccc(N2CCCC2)cc1)c1cccc(Cl)c1	-16.3% (inactive)
Cc1ccc(Nc2cc(C)nc(-c3ccccc3O)n2)cc1	-4.25% (inactive)
Oc1ccccc1/C=N/Nc1cccc2cccnc12	-6.46% (inactive)
O=C(O)c1ccc(N/N=C/c2cccc3cccnc23)cc1	-16.7% (inactive)
COc1ccc(-c2cc3cc(OC)c(OC)cc3cn2)cc1	-3.55% (inactive)
COc1cccc(NC(=O)NCc2ccccn2)c1	0.982% (inactive)
Cc1cccc(-n2ncc3c(N4CCC(C)CC4)ncnc32)c1	0.798% (inactive)

— PubChem BioAssay AID1053143 (Broad Institute, 2014)
